Compound activity (PubChem BioAssay)
Shiga toxin inh – A qHTS for Small Molecule Inhibitors of Shiga Toxin | Vero cells, Shiga toxin protein synthesis inhibition reporter | inhibition, % at 38.7 µM | 9.2% of 290,000 active; in the data active means inhibition mostly above about 28%, no sharp cut-off; inactive means mostly below about 43%; further: 0% is about no effect
CHX counter – Cycloheximide Counterscreen for Small Molecule Inhibitors of Shiga Toxin; cell reporter, cycloheximide protein synthesis inhibition counterscreen; max response, %; 12% of 300,000 active; in the data active means max response mostly above about 13%, no sharp cut-off; inactive means mostly below about 14%; further: read at 38.3 µM for the half of the compounds with a filed dose; 0% is about no effect
Marburg entry inh – qHTS for inhibitors of binding or entry into cells for Marburg Virus; Marburg virus pseudotyped entry inhibition, cell reporter; Potency, µM (highest dose often 37.8 µM), without a hit: at the highest dose activity change, negative = inhibition, usual class: inhibitors; 1.8% of 300,000 active; AID 540276, 2011; calls by dose curve; tested in HEK293 cells; further: potency means the concentration at half of the fitted maximal effect; on the % scale 0 is the no-effect control and ±100 the full control effect
AMA1-RON2 inh – qHTS for Inhibitors of AMA1-RON; Towards Development of Antimalarial Drug Lead: Primary Screen | 0.2% of 360,000 active | Potency, µM (highest dose often 58.2 µM), inactives show top-dose activity change, negative = inhibition, most hits filed as inhibitors | AlphaScreen AMA1-biotinylated RON2 peptide binding | AID 720542, 2013; active means well fitted inhibition curve with a large enough effect; inconclusive means small, poorly fitted or top-dose-only effect; inactive means no such curve, though single readings can be large or run the other way;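 further: potency means the concentration at half of the fitted maximal effect; 0% = vehicle wells and -100% = peptide control; nearly all actives have a fitted effect of over 45% in size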
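AMA1 (3D7) with his tag at 25 nM final met compounds first, then biotinylated RON2 peptide at 25 nM; detection used donor plus acceptor beads, 10 µg/mL apiece, read by AlphaScreen after 30 min at room temperature.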
Lassa entry inh – qHTS for Inhibitors of binding or entry into cells for Lassa Virus | Lassa virus pseudotype entry inhibition, cell reporter | Potency, µM (titrated, usually from 37.9 µM), without a hit: top-dose activity change, negative = inhibition, hits mostly inhibitors | 1.2% of 300,000 active | AID 540256, 2011; calls by dose curve; tested in HEK293 cells; further: potency means the concentration at half of the fitted maximal effect; on the % scale 0 is the no-effect control and ±100 the full control effect; nearly all actives have a fitted effect of over 50% in size
Starred values were filed as active, the others as inactive; i = inactive; u = inconclusive; x = no result shown; [ ] = remark or other dose. Shown is part of a subset that was picked to be rich in hits.

SMILES	Shiga toxin inh	CHX counter	Marburg entry inh	AMA1-RON2 inh	Lassa entry inh
Cc1ccc(C(=O)Nc2ccncc2)c(C)c1	17.9	8.9*	-9.0%	-7.0%	-24.5%
COC(=O)[C@@H]1[C@H](CCc2ccccc2)NC(=O)N(Cc2ccccc2)[C@H]1C	x	x	-24.5%[14.2 µM]	x	u
CC(C)(C)N(Cc1ccccc1)C(=O)CN1C(=O)c2ccccc2S1(=O)=O	x	x	-11.4%	-10.3%	-6.0%
CCCC(=O)N1CCC1(C)C(=O)Nc1cccc(OC(C)C)c1 (stereo unspecified)	x	x	x	20.6%	x
Cc1nc(C)c(C(=O)N2CCCC(C(=O)c3ccc4ccccc4c3)C2)s1 (stereo unspecified)	41.9	1.1	x	-10.5%	x
Cc1onc(-c2c(F)cccc2Cl)c1C(=O)Nc1nc2c(s1)CCCC2	4.3	5.6	3.5%	14.1%	-20.9%
O=C1c2ccccc2C(=O)N1CCCc1nc(-c2ccccn2)no1	83.9*	22.7*	8.7%[46.1 µM]	17.0%	-12.7%
CN(C)CCC(Oc1ccccc1OCc1ccccc1)c1ccccc1 (stereo unspecified)	x	x	u	-18.4%	u
O=C(O)c1cc(N/N=C/c2c(O)ccc3ccccc23)ccc1Cl	160.1*	63.4*	17.4%[46.1 µM]	-6.6%	u
O=C(N/N=C/c1ccc[nH]1)c1cccc([N+](=O)[O-])c1	10.9	8.0	3.6%	1.9%	u
c1csc(-c2nnc(-c3ccc(N4CCOCC4)cc3)o2)c1	62.6*	47.1*	u	25.6%	u
COC(=O)c1ccc(COC(=O)c2ccc(N(C)C)cc2)cc1	65.3*	40.9*	6.8%	5.7%	-5.8%
O=C(Cc1ccccc1)Nc1ccc(F)cc1	-3.6	2.5	-2.7%[46.1 µM]	-8.1%	6.6%[46.1 µM]
O=C(NCCCn1ccnc1)c1ccc(Br)cc1	-6.1	-5.2	-1.9%[46.1 µM]	-14.8%	25.8%[46.1 µM]
Cc1nnc(NC(=O)CSc2nccn2-c2ccc(F)cc2)s1	58.6*	44.0*	3.1%[46.1 µM]	-0.1%	x
Cc1ccc(C(=O)COC(=O)c2cn3ccccc3n2)cc1	i	42.2*	x	16.8%	x
CCC(C)c1ccc(NC(=O)c2ccco2)cc1 (stereo unspecified)	40.0	25.7*	x	17.7%	x
O=C(CSc1nnc(-c2ccccc2Br)o1)N1CCOCC1	70.2*	51.4*	u	-13.4%	u
CC(=O)Nc1cccc(-c2ccnc3c2CC(C)(C(=O)NCc2ccncc2)O3)c1 (stereo unspecified)	x	x	x	16.6%	x
COc1ccc(C(C[N+](=O)[O-])c2c(-c3ccccc3)cc3ccccn23)cc1OC (stereo unspecified)	-12.4	-0.8	u	-9.5%	-5.5%
CN1CCN(c2nc(-c3cc4ccccc4o3)cs2)CC1	84.5*	48.2*	u	11.3%	u
Cn1c(=O)c(/C=C/c2ccc(F)cc2)nc2ccccc21	75.0*	35.6*	7.3%	48.0%	-11.5%
COc1ccc(CNC(=O)COC(=O)c2ccc(F)c(S(=O)(=O)N3CCCCC3)c2)cc1OC	-10.2	-0.6	x	-1.0%	x
Cc1cc(N2CCN(C(=O)c3ccco3)CC2)n2nc(-c3cccc(Cl)c3)cc2n1	46.2	-3.1	16.4µM*	-6.9%	25.9µM*
COC(c1ccccc1)c1nnc(CCC(=O)N2CCN(Cc3cccs3)CC2)o1 (stereo unspecified)	25.5	2.2	2.1%[46.1 µM]	9.6%	4.3%[46.1 µM]
SMILES	Shiga toxin inh	CHX counter	Marburg entry inh	AMA1-RON2 inh	Lassa entry inh
COc1cccc(C(=O)Nc2nc3ccccc3[nH]2)c1	28.6	26.9*	u	99.7%	u
COc1cc([N+](=O)[O-])ccc1NC(=O)CN1CCOCC1	18.2	0.4	x	-2.5%	x
CCCN(CCC)C(=O)CC(c1ccccc1)c1ccco1 (stereo unspecified)	2.1	-1.3	-9.0%	-10.0%	u
Cc1ccc(C(=O)Nc2nc3ccccc3[nH]2)cc1	-7.4	1.0	1.41µM*	60.9%	u
COc1ccccc1-c1cc(C(=O)NC(C)c2ccccc2)no1 (stereo unspecified)	-17.8	7.3	-9.9%	-0.2%	22.5%[14.3 µM]
CN1CCN(c2nc(-c3cccs3)cc(C(F)(F)F)n2)CC1	-12.8	-3.8	u	-10.3%	-29.2%
CCCOc1cccc(OCC(=O)Nc2nc3ccccc3[nH]2)c1	55.2	16.7	1.3%	19.1%	-0.7%
Cc1cc(C)c(NC(=O)CNC(=O)COC(=O)/C=C/c2cccs2)c(C)c1	x	x	8.8%	-3.5%	28.9%
COc1ccc2c(Cl)c(C(=O)NCCCn3ccnc3)sc2c1	38.5	19.7*	u	-6.6%	0.6%
Oc1ccc(-c2csc(Nc3ncccn3)n2)cc1O	103.2*	32.8*	u	-14.4%	u
CCOc1ccccc1NC(=O)CSc1nc2cc(OC)c(OC)cc2c2nc(CCn3c(C)nc4ccccc43)nn12	x	x	10.5%[46.1 µM]	x	16.9%[46.1 µM]
Cc1cccc(N(Cc2ccccc2)C(=O)c2ccc(F)c(S(=O)(=O)N3CCOCC3)c2)c1	x	x	11.2µM*	18.2%	-27.3%
O=C(CSCc1ccccc1)NCc1ccc2c(c1)OCO2	-6.5	11.9	19.0%[46.1 µM]	-4.1%	0.1%
CCOC(=O)c1ccc2[nH]c3c(c2c1)CCCC3	86.8*	51.0*	x	-26.9%	x
COc1ccc(C2Nc3ccccc3C(=O)N2NC(=O)c2ccccc2)cc1OC (stereo unspecified)	22.6	6.3	x	17.9%	x
O=C(O)c1cc(N/N=C/c2ccc(OCc3ccccc3)cc2)ccc1Cl	149.0*	72.4*	u	2.8%	4.4%
c1ccc(CSc2nnc(Cc3ccccn3)o2)cc1	45.7	25.2*	3.3%	-10.2%	20.9%
CCOc1ccccc1C=NNC(=O)C(=O)NN=Cc1ccccc1OCC	x	x	25.0%	30.2%	-5.1%
O=C(Nc1nc2ccccc2[nH]1)c1cccs1	75.0*	37.4*	-18.6%[46.1 µM]	71.8%	-5.6%[46.1 µM]
O=[N+]([O-])c1ccc2nc(-c3ccccc3)[nH]c2c1	24.7	41.5*	u	-5.3%	-11.0%
CC(C)(C)c1ccc(C(=O)CS(=O)(=O)c2ccccc2)cc1	87.9*	38.0*	u	-0.6%	u
CCOC(OCC)c1cn(Cc2ccc(C(=O)c3ccccc3)cc2)nn1	-9.8	-4.0	x	-4.2%	x
CCOc1ccc(Nc2ncnc(N)n2)cc1	45.0*	17.8	10.5%	2.4%	19.2%
O=C1c2ccccc2C(=O)N1CCc1nc(-c2ccccn2)no1	57.8*	28.1*	u	28.4%	4.7%
Cc1nc2cc(NC(=O)CCS(=O)(=O)c3ccccc3)ccc2s1	58.0*	37.2*	-0.5%	0.0%	x
O=C(COc1cccc2c1CCN(Cc1ccc(Br)cc1)C2=O)NCc1ccco1	64.7	29.4*	u	-6.1%	u
Oc1ccc(Cl)cc1CNc1ccccn1	51.5	15.1*	4.4%[46.1 µM]	-2.6%	u
Cc1cc2oc(C(=O)Nc3sc4c(c3C(=O)NCC3CCCO3)CCCC4)cc(=O)c2cc1C (stereo unspecified)	x	x	9.7%[46.1 µM]	x	14.5%[46.1 µM]
